# Screens: PubChem BioAssay, National Center for Advancing Translational Sciences (NCATS)
# DRD3 antagonist: qHTS of D3 Dopamine Receptor Antagonist: qHTS. D(3) dopamine receptor (Homo sapiens), P35462. D3R cells, DiscoveRx beta-arrestin luminescence, antagonist mode; hits give low values. max response, negative = inhibition, %. hit rate 2.5% among 360,000. AID 652054, 2013; in the data active = max response below about -50%; inconclusive = no clear call, values can overlap the other calls
# Target sequence (P35462 whole entry, looked up): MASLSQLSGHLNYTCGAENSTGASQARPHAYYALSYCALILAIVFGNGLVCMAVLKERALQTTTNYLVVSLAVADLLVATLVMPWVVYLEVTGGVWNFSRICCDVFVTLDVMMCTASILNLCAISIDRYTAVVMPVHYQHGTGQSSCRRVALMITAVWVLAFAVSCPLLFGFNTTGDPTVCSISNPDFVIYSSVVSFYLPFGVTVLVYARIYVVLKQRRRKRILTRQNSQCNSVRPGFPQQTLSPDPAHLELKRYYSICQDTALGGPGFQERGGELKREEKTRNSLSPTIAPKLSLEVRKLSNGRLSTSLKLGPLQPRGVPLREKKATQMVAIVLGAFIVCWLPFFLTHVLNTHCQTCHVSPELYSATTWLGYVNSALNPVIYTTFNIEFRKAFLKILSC
#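 Cells plated overnight at 1500 cells/well, then exposed to library compounds with dopamine controls for 90 minutes at 37 degrees C. DiscoveRx reagent added for 30–60 minutes at room temperature; luminescence read, quantitative HTS format.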
# SW480 rereplic: A quantitative high throughput screen for small molecules that induce DNA re-replication in SW480 colon adenocarcinoma cells | Potency, µM (highest dose often 46.1 µM), hits mostly activators | AID 624297, 2012 | hit rate 1.8% among 340,000 | SW480 DNA re-replication, Hoechst DNA content imaging, 48 h; also: nearly all actives have a fitted effect of over 55% in size
#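 First, 250 cells per well were seeded. Next, compound or vehicle (23 nL) was pinned in, plates sat 48 hr at 37 C. Finally Hoechst was added for 40 min before fluorescence scanning.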
# KB-3-1 tox: qHTS assay for MDR1-selective chemotherapeutics: Primary screen using the parental adenocarcinoma cell KB-3-1 | hit rate 1.4% among 400,000 | KB-3-1 viability, CellTiter-Glo ATP luminescence, 72 h | Potency, µM (doses to about 46.1 µM), hits mostly cytotoxic | AID 1347075, 2019; also: nearly all actives have a fitted effect of over 60% in size
#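 Screening of KB-3-1 cells (DMEM, 10% FBS, phenol-red free) ran from lowest to highest compound concentration; after 72 h at 37 °C viability was read luminescently and curves fitted.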
# D3 ag: qHTS of D3 Dopamine Receptor Agonist: qHTS | D(3) dopamine receptor (Homo sapiens), P35462 | D3R DiscoveRx beta-arrestin cells, luminescence, 90 min | max activation, % | hit rate 0.58% among 410,000 | AID 652048, 2013; in the data active = max activation above about 30%
#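 Agonist-mode cell screen: cells plated at 1500/well and incubated overnight at 37 °C, then exposed to library compounds for 90 min at 37 °C. Detection reagent was added for 30–60 min at room temperature, and luminescence was read.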
# KB-V1 MDR tox: qHTS assay for MDR1-selective chemotherapeutics: Primary screen using the drug-selected MDR subline cells KB-V1. KB-V1 MDR cells viability, CellTiter-Glo, 72 h. Potency, µM (doses to about 46.1 µM), actives largely listed as cytotoxic. hit rate 3.4% among 400,000. AID 1347076, 2019; also: nearly all actives have a fitted effect of over 60% in size
#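 Cytotoxicity toward P-gp-expressing KB-V1 cells was determined as loss of CellTiter-Glo luminescence after 72 h at 37 degrees C. Compounds were tested in quantitative HTS format across a concentration range, with curves fitted to normalized data.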
# MCF10A rerep: A quantitative high throughput screen for small molecules that induce DNA re-replication in MCF 10a normal breast cells | MCF 10A DNA re-replication, Hoechst nuclear intensity, 48 h | Potency, µM (highest dose often 46.1 µM), actives largely listed as activators | hit rate 2.9% among 350,000 | AID 624296, 2012; also: nearly all actives have a fitted effect of over 50% in size
# Hits are given with their value; n = inactive; u = inconclusive; x = no result shown; [ ] = remark or other dose. Compounds with a hit are over-represented: about 8.9% of the library has one in this group of screens. Unless noted, calls follow the shape of the dose curve; as a rule, active = well fitted curve in the direction sought with a large enough effect; inconclusive = small, poorly fitted or top-dose-only effect, or another doubt; inactive = no such curve, though single readings can be large; an effect the other way counts as inactive or inconclusive.
SMILES,DRD3 antagonist,SW480 rereplic,KB-3-1 tox,D3 ag,KB-V1 MDR tox,MCF10A rerep
CCOc1cc(CN2CCN(c3ccc(C(C)=O)cc3)CC2)ccc1OC,n,n,n,n,23µM,n
COc1ccc(NC(=O)c2sc3nc(C)cc(C)c3c2N)cc1,n,u,n,n,n,u
CN1CCN(S(=O)(=O)c2ccc(N(C)Cc3ccc(C(F)(F)F)cc3)c([N+](=O)[O-])c2)CC1,n,u,n,n,n,u
O=c1c2cc(N3CCOCC3)ccc2[nH]c(=S)n1Cc1cccc(Cl)c1,n,n,n,n,u,u
O=C(Nc1cc(Br)c(O)c(Br)c1)c1cccc(NC(=O)c2ccco2)c1,n,n,n,n,n,0.73µM
CC1CCCCN1c1cc2c(cc1F)c(=O)c(S(=O)(=O)c1ccccc1)cn2Cc1ccccc1 (stereo not drawn),x,x,n,n,n,x
Cc1cc2cc(C)c3nnc(SCC(=O)NCc4ccc5c(c4)OCO5)n3c2cc1C,n,n,n,n,u,n
O=C(Nc1ccccc1)N1CCC(c2nc(-c3ccc(S(=O)(=O)N4CCOCC4)cc3)no2)CC1,n,5.8µM,4.6µM,n,4.1µM,1.8µM
COc1ccc(NC(=O)Cn2cnc3c(nc4n3CCCCC4)c2=O)cc1Cl,x,x,n,n,n,x
CC1CCCN(Cc2c(O)ccc3c(=O)c(-c4ccccc4Cl)c(C(F)(F)F)oc23)C1 (stereo not drawn),x,x,n,n,n,x
Cc1nc(-c2ccccc2)sc1CCNC(=O)C(=O)Nc1ccc2c(c1)OCO2,x,x,u,n,n,x
COc1ccc(Cl)cc1NC(=O)CCn1nc(C)cc1C,x,x,n,n,n,x
Cc1ccc2cc(-c3noc(C(C)(C)C)n3)c(=O)[nH]c2c1,n,n,n,n,18µM,n
Cc1ccc(CN2CCC(CNc3ncnc4onc(-c5ccc(F)cc5)c34)CC2)cc1,x,x,u,n,n,x
COc1cc(N(C)C)c(OC)cc1/C=C1\C=Cc2ccccc21,x,x,n,x,n,x
Cc1ccc(-c2noc(COc3ccc(Br)c(C)c3)n2)cc1,x,x,n,n,n,x
Cc1ccc(-n2nc3c(=O)n(CC(=O)NC(C)C)nc(C)c3c2C)cc1,x,x,n,n,n,x
Cc1cc(N2CCOCC2)c(F)cc1C(=O)c1ccccc1,n,n,n,n,18µM,n
O=C(CSc1nc2ccc([N+](=O)[O-])cc2s1)c1ccc2ccccc2c1,n,n,n,n,n,n
CCOc1ccc(C2C(=O)N(C3CCCCCC3)CC(=O)N2CCc2ccc(OC)c(OC)c2)cc1OC (stereo not drawn),x,x,x,n,x,x
COC(=O)CC(=O)CSc1nc2cc(C(=O)NC(C)C)ccc2c(=O)n1CCc1ccccc1,x,x,n,n,n,x
CC1CCC(C(C)C)C(OCC(O)CNC(C)(C)C)C1 (stereo not drawn),n,n,n,n,n,n
Cc1ccc(Cn2cc(S(=O)(=O)c3cccc(Cl)c3)c(=O)c3cc(F)c(N4CCCCC4)cc32)cc1,x,x,x,n,x,x
CC(C)(C)c1cc(-c2nc(N)nc(N)n2)c(O)c(C(C)(C)C)c1,n,n,u,48,u,n
Cc1cc(N/N=C/c2c(O)ccc3ccccc23)nc(-c2ccccc2O)n1,n,13µM,u,n,u,3.3µM
SMILES,DRD3 antagonist,SW480 rereplic,KB-3-1 tox,D3 ag,KB-V1 MDR tox,MCF10A rerep
CCN(CCCNC(=O)c1cn(CC)c2ccc(S(=O)(=O)N(C)C)cc2c1=O)c1cccc(C)c1,n,n,u,n,16.4µM,n
CCOC(=O)CSc1ncnc2c1sc1nc(N3CCOCC3)c3c(c12)CCCC3,n,n,n,61,n,n
COc1cccc(NC(=O)CN(C)C(=O)COc2ccc3ccccc3c2)c1,n,n,n,n,15µM,n
COc1cc(SC)ccc1C(=O)NCCOc1c(C)cc(C)cc1C,-83,n,u,n,21µM,n
CCCCN(CC)CCNC(=O)c1cc2c(-c3ccccc3F)nn(C)c2s1,-61.2,u,n,n,n,n
COc1cccc2c1C(=O)c1c(O)c3c(c(O)c1C2=O)C[C@@](O)(C(C)=O)C[C@@H]3O[C@H]1C[C@H](N)[C@H](O)[C@H](C)O1,-78.1,n,0.013µM,n,u,n
CC(NC(=O)CCC(=O)c1ccc(F)cc1)C1CC2CCC1C2 (stereo not drawn),n,u,n,n,n,10µM
Cc1ccc(NNC(=S)Nc2ccc(C(C)C)cc2)c(C)c1,n,n,n,n,n,7.3µM
O=C(C=C=Nc1ccccc1)C(=O)N=C=Cc1ccccc1,u,u,n,n,n,4.6µM
Cc1ccc(-c2nc(Nc3ccc(O)cc3)c3ccccc3n2)cc1,n,u,u,n,u,u
CCn1ncc(Br)c1C(=O)Nc1cc([N+](=O)[O-])ccc1C,n,n,u,n,16.4µM,n
Clc1ccc(-c2csc3ncnc(Cl)c23)cc1,n,21µM,n,n,n,18µM
c1ccc(CNCCCn2cnc3c(OCc4ccccc4)ncnc32)cc1,n,n,n,n,n,u
CNC[C@@H](C)NC[C@@H](Cc1ccccc1)NCCc1ccccc1,-86,0.37µM,u,n,n,n
CC(=O)c1ccc(Oc2cc(C)nc(NCc3ccccc3)n2)cc1,n,n,u,n,16µM,n
Cc1cccc(NC(=S)N=Nc2c(O)[nH]c3ccccc23)c1,n,u,n,n,n,6.5µM
CC(=O)Nc1cccc(OC2=NS(=O)(=O)c3ccccc32)c1,x,x,n,x,n,x
COc1ccc2cc3cc(C(=O)NCCN4CCN(Cc5ccccc5)CC4)oc3nc2c1,-61,n,n,n,n,n
Clc1ccc(OCCN2CCCCC2)c(Cl)c1,-176,n,n,n,n,n
CC(=O)c1sc(NC(=O)c2c(F)cccc2F)nc1-c1ccccc1,n,n,n,n,n,n
CC1=NN(c2nc(N)nc(/C(C#N)=C/c3ccc([N+](=O)[O-])o3)n2)C(C)(C)C1,-60.9,8.2µM,u,n,u,3.26µM
CCOc1ccc(Nc2cc(C)nc(-n3nc(C)cc3C)n2)cc1,-52,u,0.41µM,n,u,u
CC(C)OC(=O)c1nnn(-c2nonc2N)c1CN1CCc2ccccc2C1,n,n,n,n,6.5µM,n
Cc1cc(C)nc(NCc2ccc(Cl)cc2)n1,n,n[9.22 µM],n,n,n,n
O=C(NCc1ccc(F)cc1)C1CCN(S(=O)(=O)c2ccc3c(c2)CCCN3C(=O)C2CCC2)CC1,x,x,u,n,n,x
